# Screening results as filed in PubChem BioAssay.
# Mac1 fbg inh = inhibitors of human CD11b/CD18 binding to fibrinogen; P05107+P11215; K562 CD11b/CD18 adhesion to fibrinogen, ATPlite luminescence; Mn2+ added to activate the integrin; inhibition, % at 10 µM; 0.54% of 93,000 active; AID 1497;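 active = primary inhibition of 50% or more at 10 µM, then 40% or more on retest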
# CD11b adhes enh = increases human CD11b/CD18 adhesion to fibrinogen; K562 CD11b/CD18 adhesion to fibrinogen, ATPlite luminescence; activation, % at 10 µM; 0.07% of 93,000 active; AID 1499;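 active = 10 µM primary screen giving 50% or more activity, confirmed by 40% or more on retest at that dose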
# MMP-13 inhibitor = MMP13 (human) collagenase inhibition. MMP-13 fTHP FRET cleavage, Mca fluorescence. inhibition, % at 4 µM. 0.07% of 65,000 active. AID 570;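 active = inhibition above the mean of compound-free control plate wells plus 3 SD, cut at about 14% in these data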;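 note: 0% = DMSO wells and 100% = wells with reference MMP-13 inhibitor after basal subtraction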
# FAK inh = FAK (human) kinase inhibition | Q05397 | biochemical FAK kinase activity assay | AID 727 | inhibition, %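 (tested at 7 µM)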 | 0.84% of 97,000 active;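 note: 0% = DMSO and 100% = reference compound high control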
# FAK inh conf = confirmation of human focal adhesion kinase (FAK) inhibitors; FAK kinase biochemical inhibition assay; inhibition, % at 7 µM; shares compounds with FAK inh; 28% of 750 active
# An asterisk follows results filed as active; x = not tested or not shown. Hits are enriched below; roughly 1.1% of the tested compounds scored in any of these assays. Cut-off read from the data, not from the text of the source, unless noted: active = inhibition above about 19%; inactive = the rest.
SMILES,Mac1 fbg inh,CD11b adhes enh,MMP-13 inhibitor,FAK inh,FAK inh conf
Cn1cccc1CN1CCN(C(=O)COc2ccccc2)CC1,x,x,-5.0,7.2,x
CC(C)NS(=O)(=O)c1ccc(OCC(=O)N2CCN(C)CC2)cc1,27.9,-3.4,0.8,-6.1,x
Cn1ncnc2c(=O)n(C)c(=O)nc1-2,71.4*,-6.0,5.0,x,x
O=C1Nc2ccccc2/C1=C/c1cnc[nH]1,x,x,x,74.8*,47.0*
O=c1[nH]c(=S)n(Cc2ccc(F)cc2)c(O)c1/C=N/N1CCCCCC1,25.8,8.1,x,x,x
Cn1c(O)c(/C=C/C=Nc2ccccc2)c(=O)n(C)c1=S,6.7,41.0,x,x,x
CN1CCN(C(=O)COc2ccc(-c3nc4ccccc4s3)cc2)CC1,93.4*,-6.4,-17.6,4.0,x
COCCCn1c(N)c(C(=O)OC(C)COC)c2nc3ccccc3nc21 (stereo not given),-6.1,-3.7,-462.4,x,x
O=C1NC(=O)C(CCc2ccncc2)(C2CCCCC2)C(=O)N1,-1.7,0.9,51.7*,-5.7,x
CN1CCN(c2ccc(N)cc2)CC1,3.6,-0.8,x,67.2*,74.3*
CN1CCN(c2ccc(C=O)cc2)CC1,-5.0,-3.7,x,1.3,x
Cc1nc2ccc(Cl)cc2c(-c2ccccc2)c1C(=O)O,-12.2,3.7,x,x,x
Cn1nc(-c2ccc(OCC(=O)N3CCN(Cc4ccccc4)CC3)cc2)c2ccccc2c1=O,71.3*,-5.6,0.6,2.0,x
Cc1ccc(-n2c(-c3cccs3)nc3ccccc3c2=O)cc1,-1.4,-4.4,x,-1.4,x
CCC(C)NC(=O)c1c(N)n(CCCOC)c2nc3ccccc3nc12 (stereo not given),-10.1,4.9,-128.0,37.2*,2.4
CC12CN3CC(C)(CN(C1)P3(=O)Oc1ccccc1)C2=O (stereo not given),24.3,-3.5,-1.9,50.5*,2.3
